Data from ChEMBL document CHEMBL3988442, “University of Dundee, Small-Polar-MMV Screening Library” (2021).

Key:
[1] = target: T1, Aspartate--tRNA(Asp/Asn) ligase (Mycobacterium tuberculosis (strain ATCC 25618 / H37Rv)) (UniProt P9WFW3); assay: Assay for Asp RNA synthetase-1 from Mycobacterium tuberculosis; type: functional; design: scale not given: direction of the effect not stated beside the values; conditions: 30 µM; note: in the data most compounds retested in dose-response had high values
T1 sequence (whole entry): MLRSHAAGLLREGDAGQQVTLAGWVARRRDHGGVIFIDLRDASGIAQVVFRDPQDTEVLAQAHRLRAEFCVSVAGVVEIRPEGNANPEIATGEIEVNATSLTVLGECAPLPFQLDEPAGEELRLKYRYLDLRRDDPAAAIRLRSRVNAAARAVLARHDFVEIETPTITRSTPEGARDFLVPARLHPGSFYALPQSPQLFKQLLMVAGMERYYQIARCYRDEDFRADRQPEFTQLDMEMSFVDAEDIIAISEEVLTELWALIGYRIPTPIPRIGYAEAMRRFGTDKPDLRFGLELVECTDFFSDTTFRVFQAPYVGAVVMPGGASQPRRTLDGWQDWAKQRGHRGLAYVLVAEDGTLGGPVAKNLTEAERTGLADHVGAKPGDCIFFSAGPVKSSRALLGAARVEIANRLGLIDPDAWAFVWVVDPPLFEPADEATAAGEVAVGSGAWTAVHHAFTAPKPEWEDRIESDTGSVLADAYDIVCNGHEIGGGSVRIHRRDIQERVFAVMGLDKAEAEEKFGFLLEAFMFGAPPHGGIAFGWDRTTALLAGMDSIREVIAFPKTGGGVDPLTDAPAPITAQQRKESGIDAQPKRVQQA

[2] = target: Shiga toxin 2 (Escherichia coli O157:H7) (UniProt P09385+P09386); assay: E. coli 0.157:H7 Shiga Toxin SOP - stx2 screening assay; type: functional; design: scale not given: direction of the effect not stated beside the values; conditions: 30 µM

Compound	Percent Effect [1]	Percent Effect [2]
Cn1ncc2c1NC(=O)CC2c1ccc(O)cc1 (configuration not stated)	0.0331%	-13.8%
Cc1ncsc1C(=O)NCCn1nc2ccccn2c1=O	-1.86%	15%
c1cnn(CC2CCCN2c2ncnc3sccc23)c1 (configuration not stated)	5.36%	26.3%
Cc1nc(CN2C[C@@H]3CN(C(=O)C4CC4)C[C@@H]3C2=O)cs1	-6.04%	-17.6%
O=C(c1ccncc1)N1Cc2ccccc2OC2(CCOCC2)C1	-4.33%	-1.88%
CN(C)c1ccc(C(=O)N2CCN(C(=O)N3CCCCC3)CC2)nn1	-3.34%	-35%
CN(Cc1ccco1)[C@@H]1CN(Cc2ccco2)[C@@H]2CCCO[C@H]12	-1.66%	0.222%
CCC1CN(C(=O)NCCOc2ccc3c(c2)OCO3)CCO1 (configuration not stated)	-0.509%	-17.6%
CC(=O)N1CCCn2nc(CNS(=O)(=O)c3cc(C)cs3)cc2C1	1.67%	5.82%
Cn1ccc(-c2cc(C(=O)N3CCOCC3)c3ccccn23)n1	3.13%	-17.8%
CC(C)c1cc(NC(=O)CN2CCC(N3CCNC3=O)CC2)on1	0.0463%	-28.7%
O=C1CC[C@H]2[C@H](CCN2C(=O)C2CCCO2)N1CCN1CCCC1 (some centres not stated)	-1.39%	4.3%
CCn1cc(NC(=O)NCC(c2cccc(F)c2)N(C)C)cn1 (configuration not stated)	-4.28%	21.4%
COc1cc2cc(C(=O)O)n(C)c2cc1OC	-0.697%	-0.0542%
Cn1cc(CN2CC[C@H](O)[C@@H]2Cc2ccncc2)cn1	-1.6%	-6.08%
CC(=O)c1cccc(NC(=O)Cn2cc(I)cn2)c1	6.41%	-55.6%
Cc1ccc(N2CCCC(NCC(=O)NCC3CC3)C2)nn1 (configuration not stated)	-5.2%	-32.6%
CCc1[nH]ncc1C(=O)N1CCCC(n2cccn2)C1 (configuration not stated)	-2.98%	3.89%
Cc1ccc(S(=O)(=O)N2CCC3(CC(C(=O)NCC4CC4)=NO3)C2)cc1 (configuration not stated)	10.8%	14.7%
CN(CC(=O)N1CCCN(Cc2cscn2)CC1)c1cnccn1	-1.02%	-25.9%
CC(c1cccc(S(N)(=O)=O)c1)N(C)CCc1ccccc1 (configuration not stated)	5.72%	-26.2%
O=C(Nc1cnn(CCN2CCOCC2)c1)c1ccccn1	-1.48%	19.4%
COC(=O)c1ccc(N2CCN(CCC(=O)NC(N)=O)C(C)C2)cc1 (configuration not stated)	3.04%	25.6%
COc1c(C2CCCN2C(=O)c2ccnc(N(C)C)c2)c(C)nn1C (configuration not stated)	2.59%	25.8%
Cc1nc(CCNC(=O)C2CC(=O)N(C(C)(C)C)C2)sc1C (configuration not stated)	1.05%	-3.12%
Cc1ccc(OCC(=O)NCc2ccccc2F)nc1	-0.524%	-8.96%

Compound	Percent Effect [1]	Percent Effect [2]
CCCc1n[nH]c(C2CN(C(=O)CCCn3cccn3)CCO2)n1 (configuration not stated)	-0.947%	-21.7%
COCc1nc(N(C)C)ncc1C(=O)NC(C)C	-0.697%	-16.3%
CC[C@@H]1N(CC2CC2)CCC[C@]12CCC(=O)N2CCOC	-4.31%	-1.83%
Cn1cc(C(=O)NC[C@@H]2OC[C@H]3CN(Cc4ccco4)CC[C@H]32)cn1	-0.729%	-33.5%
CCNC(=O)[C@@H]1C[C@@H](NC(=O)Cc2ccccn2)CN1CCCSC	-0.228%	-40.5%
Cc1ccc(C(=O)N2CCN(C(=O)Nc3ccccn3)CC2)o1	4.09%	10.3%
Cc1ccc(C)c(OC2CCN(C(=O)c3ccc(C)[nH]c3=O)CC2)c1	-5.01%	16%
O=c1nc(SCc2ccncc2)c2c(n1CCO)CCCC2	-6.81%	-5.81%
Cc1ccc(-c2nc(CN3CCc4nn(C)c(=O)cc4C3)no2)cc1	5.81%	-0.113%
COc1ccc(C(=O)N2CC[C@H](CO)[C@H](O)C2)c(C)c1	-1.53%	9.86%
Cc1cc(CNc2ccc(C(=O)N3CCCC(C)C3)cc2C)no1 (configuration not stated)	-2.25%	11.6%
Cc1n[nH]c(=O)c2c(NC(=O)CN3CCCC(C(F)(F)F)C3)oc(C)c12 (configuration not stated)	-2.66%	-52.6%
Cc1ccccc1-c1cncc(C2CCN(C)CC2)n1	2.52%	-4.06%
CN(C)c1cc2c(nn1)CCN(C(=O)C1Cc3ccccc3S1)C2 (configuration not stated)	1.89%	-20.9%
c1ccc(-n2ncc(CNCC3CCCN3c3cccnn3)n2)cc1 (configuration not stated)	4.5%	8.59%
O=C(c1cnc(-c2cccs2)s1)N1CCCC(n2cccn2)C1 (configuration not stated)	2.29%	17.4%
COCC(=O)N1CCCC1c1cc(Nc2nnc(C)s2)nc(C)n1 (configuration not stated)	-3.43%	-14.2%
Cc1nc(Nc2ncccn2)cc(C2CCCN2C2CCOCC2)n1 (configuration not stated)	2.13%	-0.835%
CCc1ccc(CN2CCC3(CC2)NC(=O)CC3c2ccncc2)o1 (configuration not stated)	7.7%	-9.95%
CC(C)c1ncc(S(C)(=O)=O)c(C2CCCNC2)n1 (configuration not stated)	-1.91%	10.4%
COCCC(=O)N1CCn2c(COCC3CC3)cnc2C1C (configuration not stated)	3.62%	5.04%
c1ccc(-c2nc(CN3CCc4c(ncn4C4CC4)C3)cs2)cc1	4.49%	-40.4%
COCCN(Cc1ccoc1)C(=O)c1ccccc1Cl	2.46%	6.17%
Cc1ccc(C2CCCN2Cc2nc3c(cnn3C)c(=O)[nH]2)cc1C (configuration not stated)	-1.66%	-9.34%
CC(C)c1nnc2n1CCN(C(=O)CN1Cc3ccccc3C1=O)C2	-0.233%	-25.5%
